# PubChem BioAssay (NCI)
# About 83,000 compounds went through this panel and 20% of them were active in at least one assay; those are over-represented in the sample as a whole.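 Interpretation: 100, growth as untreated; towards 0, rising growth inhibition; 0, no net growth; 0 to -100, cell death. Compounds scoring below 10 were considered active.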 Values without a mark were called inactive. Active and inactive are the calls of the source.
# Legend:
# Assay in all cases: NCI-60 one-dose screen, 48 h (100 = growth as untreated, 0 = no growth, -100 = all killed)
# SK-MEL-2 melanoma = conditions: 10 µM unless noted
# EKVX NSCLC = conditions: 10 µM
# SN12C renal = conditions: 10 µM unless noted
# UO-31 renal = conditions: 10 µM unless noted
# TK-10 renal = conditions: 10 µM unless noted
# ACHN renal = conditions: 10 µM unless noted
# CAKI-1 renal = conditions: 10 µM unless noted
# A498 renal = conditions: 10 µM unless noted
# CCRF-CEM leukemia = conditions: 10 µM
# MOLT-4 leukemia = conditions: 10 µM unless noted
SMILES,growth (SK-MEL-2 melanoma),growth (EKVX NSCLC),growth (SN12C renal),growth (UO-31 renal),growth (TK-10 renal),growth (ACHN renal),growth (CAKI-1 renal),growth (A498 renal),growth (CCRF-CEM leukemia),growth (MOLT-4 leukemia)
COc1ccc2nc3cc(Cl)ccc3c(NCCCNC(C)=O)c2c1,52.3%,68.5%,38.1%,21.2%,44.2%,16.1%,40.6%,22.6%,39%,26.5%
Cc1nc(NC(=S)Nc2ccc(F)cc2)sc1C(=O)NNC(=S)Nc1ccc(F)cc1,3.22% (active),63.2%,71.8%,38.7%,43.5%,65.3%,101%,53.6%,40.1%,36.5%
CC(C)OC(=O)Nn1cnc2ccccc21,106%,106%,113%,93.1%,87.6%,114%,92.2%,119%,81%,75.2%
Cc1ccc(C(=O)Nc2ccc(CN3CCN(C)CC3)c(C(F)(F)F)c2)cc1C#Cc1cncc2ncccc12,-78.7% (active),-71.8% (active),-98.2% (active),-96.3% (active),-98.8% (active),-98.9% (active),1.96% (active),-95.5% (active),-56.2% (active),-58.9% (active)
N=C(N)c1ccc(-c2ccc(-c3ccc(F)cc3)s2)cc1,-62.1% (active),-91.4% (active),-71.2% (active),-88.4% (active),-79.9% (active),-91.8% (active),-95.1% (active),-87.8% (active),-62% (active),-58.8% (active)
CCOC(=O)c1cc(C(=O)c2ccc(Br)cc2)n2cc(C)cc(C)c12,91.3%,99.5%,101%,86.8%,114%,104%,82.1%,78.4%,83.9%,98.9%
COc1cc(-c2nc3c(c(C)nc4c3nnn4-c3ccccc3)c(=O)o2)cc(OC)c1OC,107%,115%,102%,87.9%,104%,103%,94.8%,61.1%,96.2%,102%
O=C(Cc1ccccc1[N+](=O)[O-])c1ccc2c(c1)OCO2,99.4%,97.5%,96%,80.1%,91.6%,103%,97.8%,77.9%,76.3%,86.6%
O=S(=O)(Cc1cccc2c(CS(=O)(=O)c3ccc(Cl)cc3)cccc12)c1ccc(Cl)cc1,98.8%,82.4%,98.6%,106%,113%,96.7%,73%,109%,90.7%,95.5%
CC(=O)N1N=C(c2ccc(Cl)cc2)CC1c1cn(-c2ccccc2)nc1-c1ccc([N+](=O)[O-])cc1 (stereo not given),129%,98.8%,96.8%,107%,111%,96.8%,83.5%,109%,105%,110%
Nc1cc2c(cc1Br)[nH]c(=O)c1ccccc12,40.2%,49.5%,39.8%,48.1%,44%,22.5%,52.9%,56%,47.1%,20.9%
CCCCCCCCCCCCCCCC[n+]1cccc(C#N)c1,97.7%,98%,96.9%,67.6%,69.3%,39.2%,73%,86.6%,-26% (active),-13.3% (active)
CCOC(=O)c1ccc2n1CCCc1cnc(NC(C)=O)nc1-2,102%,98.5%,102%,89.5%,107%,99.3%,92.1%,74.3%,93.9%,108%
Oc1ccccc1\C=N/N=C/C=C/c1ccccc1,92.7%,94.5%,88%,51.7%,130%,104%,96.7%,78%,7.53% (active),55.3%
COc1cc2c(/C=C3\C(=O)Nc4ccc(Br)cc43)c(Cl)n(C)c2cc1C,29.7%,42.1%,35.5%,31.6%,31.2%,29.5%,69.7%,3.37% (active),-11.7% (active),4.36% (active)
CCCCCCCCCCCCCCCCCC1=NCCN1CCNC(C)=O,111%,80%,104%,83.2%,103%,91.4%,87.6%,78.4%,40.3%,62.6%
CCC1(CC)C(OC)NC(Br)=C(C#N)C1(C#N)C(N)=O (stereo not given),102%,103%,106%,85.2%,118%,108%,117%,114%,100%,88.4%
COc1cc2ncnc(Nc3ccc4c(cnn4C(=O)Nc4ccccc4)c3)c2cc1OC,103%,85.2%,82.1%,65.3%,72.3%,94.2%,76.9%,65.1%,31.6%,80.8%
Nc1nc2c(c3cnccc13)C(c1cccc(Cl)c1)Cc1cnccc1-2 (stereo not given),26.8%,24.2%,33.8%,26.1%,23.9%,15%,25.2%,-5.65% (active),13.3%,16.5%
Clc1ccc(N/N=C/c2ccccn2)nc1,37.4%,5.55% (active),14.4%,-12% (active),26.7%,5.14% (active),8.53% (active),-3.65% (active),11.6%,5.02% (active)
COc1cc(Cn2ccc3c2-c2oncc2CC3)cc(OC)c1,28.8%,53.9%,38%,28.8%,61.7%,47.2%,23.3%,32.4%,30.1%,38.4%
CCOC(=O)c1sc(NS(=O)(=O)c2ccccc2)nc1C,2.52% (active),116%,100%,87%,163%,123%,124%,114%,103%,75.6%
O=C(N/N=C/c1coc2ccccc2c1=O)c1cc2oc(-c3ccccc3)cc2[nH]1,75.4%,90.5%,120%,86.2%,143%,106%,95.3%,101%,103%,55.9%
CC1(C)C(O)NC(Cl)=C(C#N)C1(C#N)C#N (stereo not given),97.6%,102%,127%,81.3%,143%,127%,177%,103%,78.8%,103%
COc1cc(/C=C/C(=O)c2ccc(F)cc2)ccc1OCCCCOc1cc2c(cc1OC)C(=O)N1CCCC1C=N2 (stereo not given),-24.6% (active),8.29% (active),-48.1% (active),-63% (active),-16.9% (active),-85.9% (active),-14.2% (active),7.77% (active),-30.3% (active),-19.4% (active)
CCC(C)(C)c1ccc(OCCCCCCN2CCNCC2)cc1,96.9%,115%,88.2%,63.5%,90.4%,42.6%,70%,71.2%,4.24% (active),10.4%
C=C(C)[C@@H]1CC[C@]2(COC(=O)c3ccccc3C(=O)O)CC[C@]3(C)[C@H](CC[C@@H]4[C@@]5(C)CCCNC(C)(C)[C@@H]5CC[C@]43C)[C@@H]12,94.4%,78.6%,59.3%,72.7%,65.6%,65%,91.7%,113%,28.8%,-7.13% (active)
COc1ccc(C2CC(=O)c3c(O)cc(OC4OC(COC5OC(C)C(O)C(O)C5O)C(O)C(O)C4O)cc3O2)cc1O (stereo not given),-1.88% (active),100%,108%,95.3%,110%,117%,105%,132%,106%,113%
